Results published in PubChem BioAssay (NCATS).
“And” between values parts separate entries of the source, which are not always exact repeats. Equal values may be shown once. Records with an inconclusive call do not appear. The source made the active and inactive calls. Calls follow the shape of the dose curve; as a rule, active = well fitted curve in the direction sought with a large enough effect; inconclusive = small, poorly fitted or top-dose-only effect, or another doubt; inactive = no such curve, though single readings can be large; an effect the other way counts as inactive or inconclusive.

What was measured:
KB-3-1 = assay: Cytotoxic Profiling of Annotated Libraries Using Quantitative High-Throughput Screening (AID 1296008); details: Five cell lines viability, CellTiter-Glo ATP luminescence, 48-72 h; max response: stronger effect = lower value; also: nearly all actives have a fitted effect of over 60% in size
Method in brief: (§1)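 Cells exposed to compounds for 48 or 72 hr at 37 degrees Celsius. Viability read as ATP-coupled luminescence with CellTiter-Glo after 10 min at room temperature.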

NIH3T3 [1] = assay: as above; details: Five cell lines viability, CellTiter-Glo ATP luminescence, 48-72 h; max response: stronger effect = lower value
Method in brief: as §1

MCC-13 = assay: qHTS assay to identify novel small-molecules to repurpose for Merkel cell carcinoma treatment (AID 1296009); details: MCC and control cell lines, CellTiter-Glo viability, 72 h; series mostly up to 46 µM; also: nearly all actives have a fitted effect of over 60% in size; also: potency is read from the fitted curve at half-maximal effect
Method in brief: (§2)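 CellTiter-Glo luminescence after 72 hr compound exposure at 37 degree celsius gave cell viability. Libraries NPC and MIPE were run as 8- and 11-point dose responses; RLUs normalized to DMSO (negative) and no-cell (cytotoxicity) controls.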

MCC-26 = assay: as above; details: MCC and control cell lines, CellTiter-Glo viability, 72 h; series mostly up to 46 µM
Method in brief: as §2

MKL-1 = assay: as above; details: MCC and control cell lines, CellTiter-Glo viability, 72 h; series mostly up to 46 µM
Method in brief: as §2

MKL-2 = assay: as above; details: MCC and control cell lines, CellTiter-Glo viability, 72 h; series mostly up to 46 µM
Method in brief: as §2

UISO = assay: as above; details: MCC and control cell lines, CellTiter-Glo viability, 72 h; series mostly up to 46 µM
Method in brief: as §2

WaGa = assay: as above; details: MCC and control cell lines, CellTiter-Glo viability, 72 h; series mostly up to 46 µM
Method in brief: as §2

C33A = assay: Primary qHTS to identify gynecologic anti-cancer compounds using libraries of approved drugs and bioactive compounds (AID 1345084); details: Gynecologic cancer cell panel viability, ATPlite luminescence, 48 h; series mostly up to 57.5 µM; also: nearly all actives have a fitted effect of over 55% in size; also: potency is read from the fitted curve at half-maximal effect
Method in brief: (§3)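 Cytotoxicity screen measuring ATP content by luciferase luminescence. Each compound is applied at five concentrations for 48 h at 37 C with 5% CO2.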

CAOV3 = assay: as above; details: Gynecologic cancer cell panel viability, ATPlite luminescence, 48 h; series mostly up to 57.5 µM
Method in brief: as §3

CASKI = assay: as above; details: Gynecologic cancer cell panel viability, ATPlite luminescence, 48 h; series mostly up to 57.5 µM
Method in brief: as §3

Es-2 = assay: as above; details: Gynecologic cancer cell panel viability, ATPlite luminescence, 48 h; series mostly up to 57.5 µM
Method in brief: as §3

HeLa = assay: as above; details: Gynecologic cancer cell panel viability, ATPlite luminescence, 48 h; series mostly up to 57.5 µM
Method in brief: as §3

Hek293T = assay: as above; details: Gynecologic cancer cell panel viability, ATPlite luminescence, 48 h, control line for the selectivity index; series mostly up to 57.5 µM
Method in brief: as §3

JEG-3 = assay: as above; details: Gynecologic cancer cell panel viability, ATPlite luminescence, 48 h; series mostly up to 57.5 µM
Method in brief: as §3

OV90 = assay: as above; details: Gynecologic cancer cell panel viability, ATPlite luminescence, 48 h; series mostly up to 57.5 µM
Method in brief: as §3

HACAT = assay: qHTS assay to identify novel small-molecules to repurpose for Merkel cell carcinoma treatment (AID 1296009); details: MCC and control cell lines, CellTiter-Glo viability, 72 h; at 44.8 µM (top of the series) unless noted; also: nearly all actives have a fitted effect of over 60% in size; also: potency is read from the fitted curve at half-maximal effect
Method in brief: as §2

CRL-7250 = normal cell line; assay: as above; details: MCC and control cell lines, CellTiter-Glo viability, 72 h; at 44.8 µM (top of the series) unless noted
Method in brief: as §2

NIH3T3 [2] = assay: as above; details: MCC and control cell lines, CellTiter-Glo viability, 72 h; at 44.8 µM (top of the series) unless noted
Method in brief: as §2
% is scaled to controls: 0 for no effect and ±100 for the full control effect.

CCCCCCC(=O)CCCCCC/C=C/C[C@@H](O)[C@H](O)[C@@](N)(CO)C(=O)O
inactive: max response (KB-3-1) 4.21% and -11.8% | max response (NIH3T3 [1]) 0.482% | outcome (MCC-13) | Potency (MCC-26) | Potency (MKL-1) | Potency (MKL-2) | Potency (UISO) | Potency (WaGa) | Potency (C33A) | outcome (CAOV3) | outcome (CASKI) | Potency (Es-2) | Potency (HeLa) | outcome (Hek293T) | outcome (JEG-3) | Potency (OV90)

CCCN(CCC)C(=O)Cc1c(-c2ccc(Cl)cc2)nc2ccc(Cl)cn12
inactive: max response (KB-3-1) -8.04% | max response (NIH3T3 [1]) 0.9% | outcome (MCC-13) | Potency (MCC-26) | Potency (MKL-1) | Potency (MKL-2) | Potency (UISO) | Potency (WaGa) | Potency (C33A) | outcome (CAOV3) | outcome (CASKI) | Potency (Es-2) | Potency (HeLa) | outcome (Hek293T) | outcome (JEG-3)

C[C@]12CC[C@@H]3c4ccc(OC(=O)N(CCCl)CCCl)cc4CC[C@H]3[C@@H]1CC[C@@H]2O
inactive: max response (KB-3-1) -1.74% | outcome (MCC-13) | Potency (MCC-26) | Potency (MKL-1) | Potency (MKL-2) | Potency (UISO) | Potency (WaGa)
active: Potency (HeLa) 35.5 µM

COc1cc(CC(C)N)cc(OC)c1OC (centres undefined)
active: Potency (Es-2) 15.8 µM | Potency (HeLa) 1.58 µM
inactive: max response (KB-3-1) -7.25% | max response (NIH3T3 [1]) -5.38% | outcome (MCC-13) | Potency (MCC-26) | Potency (MKL-1) | Potency (MKL-2) | Potency (UISO) | Potency (WaGa) | outcome (CAOV3) | outcome (CASKI) | outcome (Hek293T) | outcome (JEG-3)

CC(C)C[C@H](CN)CC(=O)O
inactive: max response (KB-3-1) -13.5% and 1.18% | max response (NIH3T3 [1]) -13.2% | outcome (MCC-13) | Potency (MKL-1) | Potency (MKL-2) | Potency (UISO) | Potency (WaGa)

CCC1(CC)C(=O)C=CNC1=O
inactive: max response (KB-3-1) -0.338% | max response (NIH3T3 [1]) 1.41% | outcome (MCC-13) | Potency (MCC-26) | Potency (MKL-1) | Potency (MKL-2) | Potency (UISO) | Potency (WaGa) | Potency (C33A) | outcome (CAOV3) | outcome (CASKI) | Potency (Es-2) | Potency (HeLa) | outcome (Hek293T) | outcome (JEG-3) | Potency (OV90)

COP(=S)(OC)SCN1C(=O)c2ccccc2C1=O
inactive: max response (KB-3-1) 6.87% | outcome (HACAT) | outcome (MCC-13) | Potency (C33A) | outcome (CAOV3) | outcome (CASKI) | Potency (Es-2) | Potency (HeLa) | outcome (Hek293T) | outcome (JEG-3) | Potency (OV90)
active: Potency (MKL-2) 11.9 µM

C=CCC1([C@H](C)CCC)C(=O)NC(=O)NC1=O
inactive: max response (KB-3-1) -1.57% | max response (NIH3T3 [1]) -4.37% | outcome (MCC-13) | Potency (MKL-1) | Potency (MKL-2) | Potency (UISO) | Potency (WaGa) | Potency (C33A) | outcome (CAOV3) | outcome (CASKI) | Potency (Es-2) | Potency (HeLa) | outcome (Hek293T) | outcome (JEG-3) | Potency (OV90)

C[C@H](N)C(=O)c1ccccc1
inactive: max response (KB-3-1) -7.79% and 0.534% | max response (NIH3T3 [1]) -1.01% | outcome (MCC-13) | Potency (MCC-26) | Potency (MKL-1) | Potency (MKL-2) | Potency (UISO) | Potency (WaGa) | Potency (C33A) | outcome (CASKI) | Potency (Es-2) | outcome (Hek293T) | outcome (JEG-3)

O=c1[nH]c2ccccc2n1C1CCNCC1
inactive: outcome (NIH3T3 [1]) | outcome (CRL-7250) | outcome (MCC-13) | Potency (MKL-1) | Potency (MKL-2) | outcome (NIH3T3 [2]) | Potency (UISO) | Potency (WaGa) | Potency (C33A) | outcome (CAOV3) | outcome (CASKI) | Potency (Es-2) | Potency (HeLa) | outcome (Hek293T) | outcome (JEG-3) | Potency (OV90)

CC[N+]1(CC)CCC(OC(=O)C(O)(c2ccccc2)c2ccccc2)C1 (centres undefined)
inactive: max response (NIH3T3 [1]) 4.46% | outcome (HACAT) | outcome (MCC-13) | Potency (MCC-26) | Potency (MKL-1) | Potency (MKL-2) | Potency (UISO) | Potency (WaGa) | Potency (C33A) | outcome (CASKI) | Potency (Es-2) | Potency (HeLa) | outcome (Hek293T) | outcome (JEG-3) | Potency (OV90)

C[N+]1(C)[C@@H]2CC(OC(=O)[C@H](CO)c3ccccc3)C[C@H]1[C@@H]1O[C@@H]12 (some centres undefined)
inactive: outcome (CRL-7250)

NS(=O)(=O)c1cc2c(cc1Cl)NC(C(Cl)Cl)NS2(=O)=O (centres undefined)
inactive: outcome (CRL-7250)

O=C(OOC(=O)c1ccccc1)c1ccccc1
inactive: outcome (CRL-7250)

CCN(CC)CC#CCOC(=O)C(O)(c1ccccc1)C1CCCCC1 (centres undefined)
inactive: outcome (CRL-7250)

Cc1c[nH]c2ccccc12
inactive: outcome (CRL-7250)

O=[N+]([O-])O[C@H]1CO[C@H]2[C@@H]1OC[C@H]2O[N+](=O)[O-]
inactive: max response (NIH3T3 [1]) -0.157% | outcome (MCC-13) | Potency (MCC-26) | Potency (MKL-1) | Potency (MKL-2) | Potency (UISO) | Potency (WaGa) | Potency (C33A) | outcome (CASKI) | Potency (Es-2) | Potency (HeLa) | outcome (Hek293T) | outcome (JEG-3) | Potency (OV90)

O=c1oc2ccccc2c(O)c1Cc1c(O)c2ccccc2oc1=O
inactive: outcome (NIH3T3 [1]) | outcome (HACAT) | outcome (MCC-13) | Potency (MCC-26) | Potency (MKL-1) | Potency (MKL-2) | outcome (NIH3T3 [2]) | Potency (UISO) | Potency (WaGa) | Potency (C33A) | outcome (CAOV3) | outcome (CASKI) | Potency (Es-2) | Potency (HeLa) | outcome (Hek293T) | outcome (JEG-3) | Potency (OV90)

O=C(COCCOCCOCC(=O)Nc1c(I)cc(I)c(C(=O)O)c1I)Nc1c(I)cc(I)c(C(=O)O)c1I
inactive: outcome (CRL-7250)
